Compound activity from PubChem BioAssay.
SMN2 splice enh – SMN2 splice variant enhancement; 210,000 tested, 2.8% active; Potency, µM (series often up to 46.1 µM), for inactives: at the top dose activity change, positive = activation, most hits filed as activators; HEK293 SMN2-luciferase splicing reporter, luminescence, 30-36 h; further: % of control where 0% means no effect; nearly all actives have a fitted effect of over 55% in size
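qHTS luciferase splicing reporter: luminescence rises when SMN2 exon 7 is included in transfected HEK293 cells. Compound exposure lasted 30-36 h at 37C, with 4.5 mM final sodium butyrate as control, followed by a ONE-Glo read.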
NPC1 prom act – activates the NPC1 promoter; Huh7 NPC1 promoter luciferase reporter, 24 h; Potency, µM (titrated, usually from 9.22 µM), for the others: at the highest dose activation, hits mostly activators; 320,000 tested, 2.4% active; AID 485313; further: % of control where 0% means no effect; nearly all actives have a fitted effect of over 60% in size
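Luciferase expression driven by the NPC1 promoter was measured in stably transfected Huh7 cells after a 24 h compound incubation, using a luciferase reagent and a luminescence read.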
ELG1 genotoxic – induces genotoxicity in HEK293T cells with luciferase-tagged ELG1 | HEK293T ELG1-luciferase reporter, luminescence, 16 h | Potency, µM (doses to about 46 µM), inactives show at the top dose activity change, positive = activation, usual class: activators | 330,000 tested, 1.3% active | AID 504466; further: % of control where 0% means no effect; nearly all actives have a fitted effect of over 60% in size
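After overnight (16 hr) compound treatment at 37 °C, ELG1-luciferase HEK293T cells were lysed with ONE-Glo; luminescence quantified 30 min later at room temperature.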
Rab9 promoter act – activators of Rab9 promoter. AID 485297. Huh7 Rab9 promoter-luciferase reporter, luminescence, 24 h. 320,000 tested, 2.8% active. Potency, µM (series often up to 9.22 µM), inactives show top-dose activation, negative = inhibition, actives largely listed as activators; further: % of control where 0% means no effect; nearly all actives have a fitted effect of over 60% in size
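Luciferase signal after 10 min detection reagent at ambient indicates Rab9 promoter upregulation; stably transfected Huh7 cells were treated 24 h with compound in DMSO at 37 °C, 5% CO2.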
ELG1 DNA repair – inhibitors of ELG1-dependent DNA repair in HEK293T cells; HEK293T ELG1-luciferase reporter, luminescence, 16 h; DNA damage induced by 5-fluorouridine; Potency, µM (doses to about 46.1 µM), for inactives: top-dose activity change, negative = inhibition, hits mostly inhibitors; 330,000 tested, 2.3% active; AID 504467; further: on the % scale 0 is the no-effect control and ±100 the full control effect; nearly all actives have a fitted effect of over 55% in size
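HEK293T cells expressing luciferase-tagged ELG1 (2,000/well) received 5-Fluorouridine plus compound or DMSO for 16 hr at 37 °C. Luciferase was read by ONE-Glo luminescence after 30 min at room temperature.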
FLuc modulator – counter-screen for miR-21 project: firefly luciferase inhibitors or activators; P08659; purified FLuc, Km substrates, luminescence inhibition; Potency, µM (highest dose often 57.5 µM), for the others: at the highest dose activity change, negative = inhibition, actives largely listed as inhibitors; 360,000 tested, 6.9% active; AID 588342;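 further: plate controls were vehicle for no effect and reference inhibitor for full effect; nearly all actives have a fitted effect of over 55% in size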
Target sequence (P08659 whole entry, looked up): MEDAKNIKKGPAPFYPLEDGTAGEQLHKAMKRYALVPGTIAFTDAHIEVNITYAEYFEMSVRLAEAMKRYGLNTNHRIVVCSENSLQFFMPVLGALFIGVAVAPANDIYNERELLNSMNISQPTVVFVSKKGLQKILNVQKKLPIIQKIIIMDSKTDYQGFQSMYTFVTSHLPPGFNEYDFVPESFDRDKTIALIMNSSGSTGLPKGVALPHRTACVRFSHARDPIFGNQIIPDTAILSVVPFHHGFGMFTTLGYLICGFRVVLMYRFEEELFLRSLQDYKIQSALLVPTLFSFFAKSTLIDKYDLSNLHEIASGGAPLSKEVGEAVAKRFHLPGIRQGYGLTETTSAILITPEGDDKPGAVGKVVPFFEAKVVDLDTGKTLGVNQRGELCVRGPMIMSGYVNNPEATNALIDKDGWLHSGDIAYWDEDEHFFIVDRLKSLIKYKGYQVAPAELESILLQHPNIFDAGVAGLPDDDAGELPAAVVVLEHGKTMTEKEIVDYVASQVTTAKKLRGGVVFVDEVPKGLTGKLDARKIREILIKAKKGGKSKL
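Purified P. pyralis luciferase (10nM final) with 10uM D-luciferin and 10uM ATP (Km levels) in 50mM Tris acetate pH 7.5, 10mM Mg acetate, 0.01% Tween-20, 0.05% BSA; qHTS 6-point titration, ~60 µM downward; luminescence read.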
ELG1-Luc inh – inhibits ELG1-dependent DNA repair in HEK293T cells, confirmed | shares compounds with ELG1 DNA repair | HEK293T ELG1-luciferase levels, luminescence; cells co-treated with 5-fluorouridine | Potency, µM (highest dose often 46.1 µM), for the others: at the top dose activity change, negative = inhibition, actives largely listed as inhibitors | 670 tested, 68% active | AID 624248; further: on the % scale 0 is the no-effect control and ±100 the full control effect; nearly all actives have a fitted effect of over 55% in size
ELG1 MMS Luc – inhibits ELG1-dependent repair under MMS stimulation in HEK293T cells. shares compounds with ELG1 DNA repair. HEK293T luciferase-tagged ELG1 level, MMS stimulated. Potency, µM (top dose mostly 46.1 µM), for inactives: top-dose activity change, negative = inhibition, most hits filed as inhibitors. 670 tested, 53% active. AID 624249; further: on the % scale 0 is the no-effect control and ±100 the full control effect; nearly all actives have a fitted effect of over 60% in size
ELG1 5FU viab – confirmation of ELG1 repair inhibitors: viability with 5FU; shares compounds with ELG1 DNA repair; cell viability with 5-FU, ELG1-dependent repair; 670 tested, under 10 active; Potency, µM (titrated, usually from 46.1 µM), without a hit: at the top dose activity change, negative = viability loss, actives largely listed as cytotoxic;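 further: ELG1-luc HEK293T cells cotreated with 5-fluorouridine at 10 µM final; viability measured 16 h after compound addition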
ELG1 MMS viab – confirmation of ELG1 repair inhibitors: viability with MMS; shares compounds with ELG1 DNA repair; Cell viability with MMS, ELG1-dependent DNA repair; Potency, µM (series often up to 46.1 µM), for the others: at the top dose activity change, negative = viability loss, hits mostly cytotoxic; 670 tested, 33% active;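 further: ELG1-luc HEK293T cells co-treated with 10 µM MMS; viability read 16 h after compound addition; on the % scale 0 is the no-effect control and ±100 the full control effect; nearly all actives have a fitted effect of over 60% in size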
Cell viab unstim – unstimulated viability counter-screen for ELG1 repair hits. cell viability counter-screen, unstimulated, luminescence. Potency, µM (top dose mostly 45.9 µM), for the others: at the top dose activity change, negative = loss of viability, hits mostly cytotoxic. 900 tested, 8% active. AID 624252. shares compounds with ELG1 DNA repair;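 further: compound exposure lasted 16 hours before reading; on the % scale 0 is the no-effect control and ±100 the full control effect; nearly all actives have a fitted effect of over 55% in size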
* = called active by the depositor; ? = inconclusive; . = no result given; [ ] = dose if it differs, or a comment. Shown are actives, neighbours in structure and some others; about 9.3% of the full set was active somewhere. The call rests on the fitted dose curve; in most records, active means well fitted curve in the direction sought with a large enough effect; inconclusive means small, poorly fitted or top-dose-only effect, or another doubt; inactive means no such curve, though single readings can be large; an effect the other way counts as inactive or inconclusive. Potency means the concentration at half of the fitted maximal effect.

SMILES	SMN2 splice enh	NPC1 prom act	ELG1 genotoxic	Rab9 promoter act	ELG1 DNA repair	FLuc modulator	ELG1-Luc inh	ELG1 MMS Luc	ELG1 5FU viab	ELG1 MMS viab	Cell viab unstim
CC(C)CC1COC(=O)N1 (stereo unspecified)	.	-2.6%	-2.6%	-2.9%	7.3%	-0.1%	.	.	.	.	.
NC(=O)c1cc(S(=O)(=O)NCCc2ccc(S(N)(=O)=O)cc2)cs1	.	0.1%	0.8%	-0.8%	-1.7%	-2.5%	.	.	.	.	.
O=C(CC1C(=O)NCCN1Cc1ccccc1C(F)(F)F)NCCn1cccn1 (stereo unspecified)	.	-0.6%	1.8%	3.5%	-9.5%	2.9%	.	.	.	.	.
Cc1ccc2nc(/C(C#N)=C/c3ccc(-c4cccc([N+](=O)[O-])c4)o3)[nH]c2c1	3.5%	6.8%	0.8%	-0.8%	?	?	.	.	.	.	.
COc1ccc(/C=N/n2c(N)c(S(=O)(=O)c3cccs3)c3nc4ccccc4nc32)cc1OC	-18.2%	0.4%	-7.6%	-5.4%	2.59µM*	-1.1%	3.15µM*	15.9%	?	-1.1%	-5.4%
COC(=O)C1=C(C(=O)OC)[C@@H]2N(C)c3ccc(OC)cc3[C@@]23C[C@@H](C(=O)OC)N(S(=O)(=O)c2ccc(C)cc2)C3=N1	-5.2%[9.22 µM]	.	.	.	.	.	.	.	.	.	.
CN1C(=O)c2ccc(NC(=O)c3ccc(N4CCCCC4)c([N+](=O)[O-])c3)cc2C1=O	-9.0%	-1.4%	-0.7%	-7.2%	3.66µM*	-1.6%	14.1µM*	14.1µM*	?	?	-18.0%
O=C(Nc1nc(-c2ccco2)c(-c2ccco2)s1)C1CC(=O)N(c2ccc3c(c2)OCCO3)C1 (stereo unspecified)	-7.9%	-3.2%	-19.5%	-5.2%	?	4.2%	.	.	.	.	.
COc1ccc(CCNC(=O)CCCn2c(=O)c3cccn3c3ccc(F)cc32)cc1OC	.	.	.	.	.	-1.1%	.	.	.	.	.
O=C(c1cccc(F)c1)N1CCC[C@@]2(CCN(Cc3ccccc3)C2)C1	2.2%	.	.	.	.	.	.	.	.	.	.
CCCCn1c(=O)c2oc3ccccc3c2n(Cc2ccc(OC)cc2)c1=O	.	.	.	.	.	-0.6%	.	.	.	.	.
Cc1oc(-c2ccc(Cl)cc2)nc1CN1CCCC(C(=O)N2CCN(C(=O)c3ccco3)CC2)C1 (stereo unspecified)	-88.0%	-24.1%	-21.0%	-23.6%	4.11µM*	-1.7%	14.1µM*	1.25µM*	-8.1%	1.58µM*	?
CCOC(=O)C1CCCN(C(=O)c2cc(-c3ccccc3)nc3ccccc23)C1 (stereo unspecified)	-6.3%	-1.1%	2.4%	-0.9%	?	?	.	.	.	.	.
O=C(Nc1ccc(N2CCCC2)c(Cl)c1)c1ccc([N+](=O)[O-])cc1	3.7%	2.7%	7.1%	10.9%	1.84µM*	-10.8%	?	-13.9%	?	-4.6%	-3.1%
CCCCc1ccc(NC(=O)C(=O)NCCN2CCN(Cc3ccc([N+](=O)[O-])cc3)CC2)cc1	-77.1%	-31.8%	11.5%	-31.9%	3.26µM*	4.7%	?	0.791µM*	-0.1%	1.25µM*	-14.8%
O=C(c1ccc(-c2cc3ccccc3oc2=O)cc1)N1CCN(c2ccc(Cl)cc2[N+](=O)[O-])CC1	-36.6%	-6.1%	-3.4%	-4.1%	4.61µM*	2.0%	4.99µM*	-7.0%	?	?	?
CC1(c2ccc(OC(F)F)cc2)NC(=O)N(CC(=O)N2c3ccccc3NC(=O)C2(C)C)C1=O (stereo unspecified)	.	-8.3%	-2.7%	-2.1%	-26.0%	-4.0%	.	.	.	.	.
COc1ccc(OCCN2CCN(C(=O)c3ccc(OC)cc3)CC2)cc1	.	-10.7%	2.2%	-23.7%	3.26µM*	0.2%	?	7.05µM*	-3.6%	7.91µM*	-22.1%
COc1cccc(/C=C/C(=O)OCC(=O)c2ccc3c(c2)NC(=O)CO3)c1OC	-25.9%	-6.5%	-3.9%	-7.5%	?	-1.6%	.	.	.	.	.
CCN(CC)S(=O)(=O)c1cccc(-n2c(O)c(C=Nc3ccccc3C(=O)O)c3ccccc3c2=O)c1	.	-6.2%	-8.0%	14.5%	5.8µM*	-8.7%	0.353µM*	0.353µM*	-27.1%	0.397µM*	0.445µM*
CCOC(=O)/C(C#N)=N/Nc1ccc(S(=O)(=O)N2CCc3ccccc32)cc1	-58.0%	-4.4%	-14.7%	-3.4%	?	-1.3%	.	.	.	.	.
O=C(COc1ccccc1Cl)Nc1ccc(-c2nc3ccccc3s2)cc1	0.794µM*	.	.	.	.	-1.8%	.	.	.	.	?
O=c1[nH]c(=O)n([C@@H]2O[C@H](CO)[C@@H](O)[C@H]2O)cc1F	.	.	.	.	.	.	.	.	.	.	?
C(=N\n1cnnc1)/c1ccc(N2CCOCC2)cc1	1.7%	0.8%	11.8%	7.0%	16.2%	?	.	.	.	.	.
CN(C)c1ccc(C(=O)OCC(=O)c2ccc[nH]2)cc1	.	.	16.4µM*	.	?	.	.	.	.	.	-11.1%
CCc1ccc(-c2nc(CN3CCC(C(=O)N4CCN(c5ccccn5)CC4)CC3)c(C)o2)cc1	.	-9.5%	-5.5%	-14.5%	4.11µM*	-14.8%	7.05µM*	7.91µM*	-5.3%	7.91µM*	?
Cc1ccc(-n2nc(CN3CCOCC3)c(-c3ccccc3)c2N)cc1Cl	4.4%	-1.1%	-2.2%	-1.6%	1.64µM*	-4.9%	1.41µM*	17.7µM*	?	25µM*	-1.2%
